Marburg entry inh: inhibitors of Marburg virus binding or cell entry. Marburg virus pseudotyped entry inhibition, cell reporter. Potency, µM (series often up to 37.8 µM), for the others: at the highest dose activity change, negative = inhibition, hits mostly inhibitors. 300,000 tested, 1.8% active; calls by dose curve; tested in HEK293 cells; also: potency is read from the fitted curve at half-maximal effect; % is scaled to controls: 0 for no effect and ±100 for the full control effect
SARS PLpro yeast: inhibitors of SARS-CoV papain-like protease in yeast | S. cerevisiae expressing SARS-CoV PLpro, growth rescue | 330,000 tested, 0.19% active | Potency, µM (series often up to 32.9 µM), for inactives: at the top dose activity, positive = growth rescue, usual class: activators; calls by dose curve; also: potency is read from the fitted curve at half-maximal effect; 0% is about no effect; nearly all actives have a fitted effect of over 55% in size
FMDV inh: antivirals against foot and mouth disease virus; FMDV antiviral cell-based qHTS; Potency, µM (series often up to 57.9 µM), for inactives: at the highest dose activity change, negative = inhibition, most hits filed as inhibitors; 410,000 tested, 1.2% active; calls by dose curve; tested in HEK293T cells; also: read-out not given here; potency is read from the fitted curve at half-maximal effect; % is scaled to controls: 0 for no effect and ±100 for the full control effect; nearly all actives have a fitted effect of over 45% in size
HCMV inh: blocks human cytomegalovirus replication | AID 1259415 | 410,000 tested, 4.5% active | HFF cells, HCMV-luciferase reporter, 72 h; hits give low values | activity change, negative = inhibition, % at 57.5 µM; in the data active = activity change below about -60%; inconclusive = no clear call, values can overlap the other calls; inactive = above about -39%; also: % is scaled to controls: 0 for no effect and ±100 for the full control effect
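Two compound doses tested in HFFs infected with HCMV-luciferase, MOI 1 PFU/cell, 72 h at 37C. Lysate luminescence read with OneGlo; data normalized against buffer-only and 10uM Salinomycin inhibitor controls.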
LASV entry inh: Lassa virus entry inhibition; Lassa virus pseudotype entry inhibition, cell reporter; Potency, µM (doses to about 37.9 µM), for inactives: at the highest dose activity change, negative = inhibition, most hits filed as inhibitors; 300,000 tested, 1.2% active; AID 540256; calls by dose curve; tested in HEK293 cells; also: potency is read from the fitted curve at half-maximal effect; % is scaled to controls: 0 for no effect and ±100 for the full control effect; nearly all actives have a fitted effect of over 50% in size
HCV inh: inhibitors of hepatitis C virus infection; Huh7.5.1 HCVcc-Cre infection, luciferase reporter, 44 h; Potency, µM (highest dose often 41.8 µM), for the others: at the highest dose activity change, negative = inhibition, usual class: inhibitors; 340,000 tested, 3.4% active; active = well fitted inhibition curve with a large enough effect; inconclusive = small, poorly fitted or top-dose-only effect, or another doubt; inactive = no such curve, though single readings can be large or run the other way; also: potency is read from the fitted curve at half-maximal effect; % is scaled to controls: 0 for no effect and ±100 for the full control effect
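Cells (1,000/well) were plated 4 h before compound, then infected with HCVcc-Cre virus (~0.5 moi). After 44 h further culture, infection was read as luciferase luminescence following a 15 min substrate incubation at room temperature.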
The depositor's hits bear a star; [ ] = another dose, or the depositor's remark. This is a sample that favours compounds with a hit; in the whole collection about 8% have one here.

For CC(C)NCC(O)Cn1c2c(c3ccccc31)CCc1c-2cnn1-c1ccccc1 (stereo not drawn) the results were Marburg entry inh inconclusive, SARS PLpro yeast -3%, FMDV inh inconclusive, HCMV inh -103*, LASV entry inh 7.1µM* and HCV inh inconclusive.
CC1CN=C(c2cc(Cl)c(N)c(Cl)c2)c2c3ccc(C(F)(F)F)cc3nn21 (stereo not drawn) was read as HCMV inh 63.
`CCOc1ccc(-c2nnc(Nc3ccc(OC)c(C(=O)N4CCCCC4)c3)c3ccccc23)cc1` gave Marburg entry inh 3%, SARS PLpro yeast -17%, FMDV inh -11%, HCMV inh -23 and HCV inh 14µM*.
Screening CC(=O)OCCN1C(=O)c2c(C)nc3ccc(S(=O)(=O)N4CCOCC4)cc3c2C1=O returned FMDV inh -15%.
Screening CCN(C(=O)C(=O)c1c[nH]c2ccccc12)c1ccccc1 returned SARS PLpro yeast 1%, FMDV inh 2%, HCMV inh 27 and HCV inh -3%.
CCOc1cc2sc(N3CCC(C(=O)Nc4ccc(C)cc4C)CC3)nc2cc1Br was read as Marburg entry inh inconclusive, FMDV inh 40% and HCMV inh 55.
`CC(C)(C)NC(=O)CSc1nc2ccc(NC(=O)CSc3nnnn3Cc3ccccc3)cc2s1` gave Marburg entry inh 8.9µM*, SARS PLpro yeast 2%, FMDV inh 14µM*, HCMV inh -77*, LASV entry inh inconclusive and HCV inh 2µM*.
For COC(=O)c1c(C)oc2ccc(N(C(=O)c3ccncc3)S(=O)(=O)c3ccccc3)cc12 the results were Marburg entry inh inconclusive, SARS PLpro yeast -4%, FMDV inh -13%, HCMV inh -18, LASV entry inh inconclusive and HCV inh inconclusive.
`CC(C)CNC(=O)C(C)(C)n1cc(NC(=O)COCc2ccccc2)cn1` gave HCMV inh 4.
COc1ccc(-c2noc(-c3ccc(NCc4ccc(C)cc4)c([N+](=O)[O-])c3)n2)cc1OC was read as Marburg entry inh -16%[46.1 µM], FMDV inh -2%, HCMV inh -4 and LASV entry inh -1%[46.1 µM].
For CCCC[C@H]1COCCS(=O)(=O)N1Cc1cccc([N+](=O)[O-])c1 the results were SARS PLpro yeast -4%, FMDV inh -1%, HCMV inh -100* and HCV inh -5%.
Screening CN(C)c1cc(C(F)(F)F)nc(-c2ccccn2)n1 returned Marburg entry inh 0%, SARS PLpro yeast -7%, FMDV inh 18%, HCMV inh -23, LASV entry inh inconclusive and HCV inh 10%.
For Cc1oc2ccc(O)cc2c1C(=O)c1ccc(Cl)cc1 the results were Marburg entry inh 1%, SARS PLpro yeast -32%, FMDV inh 28%, HCMV inh 11, LASV entry inh 21% and HCV inh inconclusive.
`C=CCC[C@H](Cc1ccc(F)cc1)C(=O)OC[C@@H](Cc1c[nH]c2ccccc12)NC(=O)[C@H](CC=C)CC(=O)N(CCO)Cc1ccccc1` gave SARS PLpro yeast -5%, FMDV inh 40µM*, HCMV inh 39 and HCV inh inconclusive.
COC(=O)c1c(C)oc2ccc(N(C(=O)c3ccncc3)S(=O)(=O)c3ccc(C)cc3)cc12 was read as Marburg entry inh 3.2µM*, SARS PLpro yeast -12%, FMDV inh -18%, LASV entry inh -18% and HCV inh inconclusive.
`CC(=O)Oc1cc2cccc(OC(C)=O)c(=O)c2c(OC(C)=O)c1OC(C)=O` gave SARS PLpro yeast 8.9µM*, FMDV inh inconclusive and HCV inh 2%.
`O=C(NCc1ccc(Cl)cc1)C1CCN(S(=O)(=O)c2ccc3c(c2)CCCN3C(=O)C2CCC2)CC1` gave FMDV inh inconclusive, HCMV inh -25 and LASV entry inh inconclusive.
For COc1cccc([C@H]2/C(=C(\O)c3ccc4c(c3)OCCO4)C(=O)C(=O)N2CCN(C)C)c1 the results were Marburg entry inh -10%.
Screening COc1ccc(C(=O)Nc2cnn(Cc3c(F)cccc3Cl)c2)cc1OC returned SARS PLpro yeast 0%, FMDV inh 1%, HCMV inh 52 and HCV inh 13µM*.
FC(F)(F)c1cccc(-c2nnc(-c3ccccc3)c(N3CCOCC3)n2)c1 was read as Marburg entry inh -26%, SARS PLpro yeast -7%, FMDV inh 0%, HCMV inh -33, LASV entry inh -6% and HCV inh 10µM*.
`NC(=O)NC[C@@H]1CC[C@@H](Cc2ccc(-c3ccccc3)cc2)O1` gave SARS PLpro yeast 9%, FMDV inh 11% and HCV inh -29%.
Screening CCOc1ccc(Nc2nc(NCC3CCCO3)c3ccccc3n2)cc1 (stereo not drawn) returned Marburg entry inh inconclusive, SARS PLpro yeast -2%, FMDV inh 25µM*, HCMV inh -31, LASV entry inh inconclusive and HCV inh inconclusive.
Screening CCn1c(=N)n(CC(O)c2ccccc2)c2ccccc21 (stereo not drawn) returned Marburg entry inh inconclusive, FMDV inh -11%, HCMV inh -16, LASV entry inh 2% and HCV inh 15%.
For Cc1nc(Nc2cccc(Cl)c2)c2oc3ccccc3c2n1 the results were Marburg entry inh inconclusive, SARS PLpro yeast -6%, FMDV inh -25%, HCMV inh -3, LASV entry inh inconclusive and HCV inh -27%.
Cc1onc(-c2ccccc2Cl)c1C(=O)NC(=S)Nc1ccccc1C(N)=O was read as Marburg entry inh -5%, SARS PLpro yeast -16%, FMDV inh 1%, HCMV inh inconclusive, LASV entry inh 4% and HCV inh 11%.
For Cc1cccc(NC(=O)CSc2ncc(-c3ccc(Br)cc3)[nH]2)c1 the results were Marburg entry inh inconclusive, FMDV inh 23%, HCMV inh -25 and LASV entry inh 11%[46.1 µM].
`CCc1nn2c(=O)cc(COC(=O)CNC(=O)c3ccccc3)nc2s1` gave FMDV inh -11%, HCMV inh -14 and LASV entry inh 4%[46.1 µM].
`COC(=O)c1ccc(N2C(=O)C[C@H](N3CCN(C(=O)c4ccco4)CC3)C2=O)cc1` gave Marburg entry inh 21%.
Screening CCC(C)NC(=O)CCC(=O)N1Cc2ccccc2Oc2ncccc21 (stereo not drawn) returned FMDV inh -6%, HCMV inh 20 and LASV entry inh 3%[46.1 µM].
Screening Cc1ccc(-c2nc(CS(=O)CC(=O)N3CCN(c4ccc(Cl)cc4)CC3)c(C)o2)cc1 (stereo not drawn) returned FMDV inh -24%, HCMV inh -71* and LASV entry inh inconclusive.
`COc1ccccc1C(=O)NCCC(=O)Nc1nc2ccccc2[nH]1` gave Marburg entry inh 19%[46.1 µM], SARS PLpro yeast -4%, FMDV inh 0%, HCMV inh 74, LASV entry inh 25% and HCV inh inconclusive.
`C[C@@H](C(=O)NCCc1ccccc1F)N1C(=O)N2CCc3c([nH]c4ccccc34)[C@@]2(C)C1=O` gave SARS PLpro yeast -28%, FMDV inh 0%, HCMV inh 5 and HCV inh 6.3µM*.
